# DT40 TDP1 CPT: DT40-hTDP1 cell growth loss with CPT | chicken DT40 Tdp1-/-;hTDP1 cells + 20 nM CPT, ATP luminescence, 48 h | Potency, µM (highest dose often 46.2 µM), for the others: top-dose activity change, negative = growth inhibition, usual class: inhibitors | 420,000 tested, 12% active | AID 686979; further: on the % scale 0 is the no-effect control and ±100 the full control effect; nearly all actives have a fitted effect of over 55% in size
#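 Chicken DT40 Tdp1-/- cells complemented with human TDP1, 400 cells/well, exposed to compounds plus 20 nM camptothecin for at least 48 h at 37 C; viability read as ATP content by CellTiter-Glo luminescence.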
# TDP1 cell noCPT: qHTS for Inhibitors of human tyrosyl-DNA phosphodiesterase 1 (TDP1): qHTS in cells in absence of CPT | 420,000 tested, 15% active | DT40 Tdp1-/- hTDP1 cells, no CPT, ATP luminescence, 48 h | AID 686978, 2013 | Potency, µM (series often up to 46.2 µM), without a hit: at the top dose activity change, negative = growth inhibition, usual class: inhibitors; further: on the % scale 0 is the no-effect control and ±100 the full control effect; nearly all actives have a fitted effect of over 55% in size
#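 Chicken DT40 Tdp1-/- cells complemented with human TDP1, screened without camptothecin (DMSO vehicle only), 400 cells/well. Compounds pin-transferred, cells incubated at 37 °C for at least 48 hr. Growth read as ATP-dependent luminescence (CellTiter-Glo, 30 min at RT).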
# ClpP mod: qHTS Assay for Activators of ClpP; purified B. subtilis ClpP, FRET peptide cleavage, 20 min; Potency, µM (top dose mostly 57.5 µM), for inactives: at the highest dose activity change, negative = active; 340,000 tested, 1.9% active; active means well fitted falling curve with a large enough effect; inconclusive means small, poorly fitted or top-dose-only effect; inactive means no such curve, though single readings can be large or run the other way; further: the source files actives as falling curves though it sought activators and does not explain the sign; nearly all actives have a fitted effect of over 65% in size
#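 ClpP 10 microg/mL final, pH 8 Tris/KCl buffer with BSA, glycerol, Tween-20; compound pinned in; FRET-FV substrate; RT 20 min; Ex320/Em430; ΔFRET vs ADEP 5.8 microM, DMSO, no enzyme.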
# TDP1 block: blocks human tyrosyl-DNA phosphodiesterase 1. Q9NUW8. 350,000 tested, 0.28% active. AID 485290. Potency, µM (series often up to 130 µM), for the others: at the top dose activity change, negative = inhibition, usual class: inhibitors. recombinant TDP1, AlphaScreen DNA substrate cleavage; further: on the % scale 0 is the no-effect control and ±100 the full control effect; nearly all actives have a fitted effect of over 40% in size
# Target sequence (Q9NUW8 whole entry, looked up): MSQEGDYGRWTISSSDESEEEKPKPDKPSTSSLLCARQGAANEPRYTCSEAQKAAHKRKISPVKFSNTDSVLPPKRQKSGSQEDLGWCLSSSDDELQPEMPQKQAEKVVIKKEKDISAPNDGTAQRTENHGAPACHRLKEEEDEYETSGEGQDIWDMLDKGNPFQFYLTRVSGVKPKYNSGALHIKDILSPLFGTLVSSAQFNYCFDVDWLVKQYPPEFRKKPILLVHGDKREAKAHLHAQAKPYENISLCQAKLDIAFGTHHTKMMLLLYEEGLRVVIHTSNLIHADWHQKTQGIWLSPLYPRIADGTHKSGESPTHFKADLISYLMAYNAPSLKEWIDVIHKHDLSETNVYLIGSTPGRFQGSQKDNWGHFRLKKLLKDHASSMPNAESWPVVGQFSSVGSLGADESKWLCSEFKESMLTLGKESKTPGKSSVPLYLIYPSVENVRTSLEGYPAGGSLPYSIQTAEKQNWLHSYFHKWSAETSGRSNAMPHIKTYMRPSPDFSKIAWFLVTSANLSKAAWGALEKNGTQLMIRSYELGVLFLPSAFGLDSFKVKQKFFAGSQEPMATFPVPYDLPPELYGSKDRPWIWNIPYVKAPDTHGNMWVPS
#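 Signal: AlphaScreen proximity between streptavidin donor and anti-FITC acceptor beads on intact substrate. Reaction: Tdp1 1 nM, substrate 15 nM final, 5 min RT after 15 min compound preincubation.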
# * hit, by the source's call; ? = inconclusive; · = no result given; [ ] = remark or other dose. Sampled rows, rich in hits. Any-hit rate of the full collection: about 17%. Unless noted, the call rests on the fitted dose curve; in most records, active means well fitted curve in the direction sought with a large enough effect; inconclusive means small, poorly fitted or top-dose-only effect, or another doubt; inactive means no such curve, though single readings can be large; an effect the other way counts as inactive or inconclusive. Potency means the concentration at half of the fitted maximal effect.
SMILES,DT40 TDP1 CPT,TDP1 cell noCPT,ClpP mod,TDP1 block
COc1ccc(CNC(=O)c2cc3c(=O)oc4ccc(C)cc4c3s2)c(OC)c1,5.2%,-24.5%,-8.0%,1.2%
Cc1ccc(-n2ncc3c2CCCC3NC(=O)c2ccccc2N2CCOCC2)cc1C (stereo not given),16.4µM*,?,-5.9%,1.4%
CCCn1c(N)c(C(=O)COC(=O)CNC(=O)c2ccc(C)c(C)c2)c(=O)n(C)c1=O,-0.6%,-14.4%,1.4%,0.6%[56.1 µM]
Cc1c(C(=O)c2ccccc2)c(=O)n(C)c(=O)n1C,3.0%,0.5%,·,-2.7%
Cc1cc(NC(=O)CN2CCC(C)CC2)nc2c1c(=O)oc1ccccc12,?,20.6µM*,-9.0%,2.5%
CC(=O)Nc1nc2ccccc2n1Cc1ccc(Cl)cc1,23.1µM*,?,-1.3%,7.0%
CN(C)C(=O)c1ccc(-c2cc3onc(-c4ccccc4)c3c(=O)n2C)cc1,?,16.4µM*,0.5%,0.8%
COc1ccccc1-c1nnc(NC(C)=O)s1,-7.6%,-20.3%,28.2µM*,5.9%
Cc1ccc(-c2c(C#N)c(N)n(-c3ccc(Cl)cc3)c(=O)c2C#N)cc1,-21.4%,-10.0%,27.3%,·
Cc1ccc(C(=O)CC(=O)c2ccccc2)cc1,?,?,8.1%,·
CN(CCc1ccccc1)C(=O)c1ccc(NC(=O)Cc2ccc(NC(=O)C3CCN(C(=O)C4CC4)CC3)cc2)cc1,23.1µM*,?,-0.1%,·
CCOC(=O)Nc1ccc(/C=C/c2ccnc3ccccc23)cc1,?,12.6µM*,-1.5%,·
CN1C(=O)/C(=C/c2cc(C(C)(C)C)c(O)c(C(C)(C)C)c2)NC1=S,-18.2%,-1.4%,-1.6%,5.3%
COC(=O)C1=CN(c2ccc3c(c2)OCO3)C(N)=C(C#N)C1c1ccc(-c2ccccc2)cc1 (stereo not given),5.8µM*,6.51µM*,-6.1%,·
Cc1ccc(CNC(=O)C2CCCN(Cc3cnn(-c4ccccc4)c3-n3cccc3)C2)cc1 (stereo not given),20.6µM*,20.6µM*,0.3%,0.0%
COC(=O)C1=CN(c2ccc(F)cc2)C=C(C(=O)OC)C1c1ccc(O)cc1,6.0%,16.4µM*,·,·
CCOC(=O)c1noc2ncn(CC(=O)Nc3cc(Cl)ccc3OC)c(=O)c12,·,·,2.2%,6.5%
O=C(C1CC1)N1CCc2cc(S(=O)(=O)N3CCN(c4ccccc4)CC3)ccc21,-17.4%,-27.5%,0.6%,1.0%
CC(=O)c1ccc(NC(=O)CSc2nc(-c3cccc(F)c3)nc3c2c(=O)n(C)c(=O)n3C)cc1,15.7%,-12.9%,-1.4%,5.4%
CSc1cccc(NC(=O)C(c2ccccc2)N2Cc3ccccc3C2=O)c1 (stereo not given),10.4%,-9.8%,-21.1%,9.9%
CCOC(=O)c1sc(NC(=O)c2nc3nc(C)cc(C(F)F)n3n2)c(C(=O)OC(C)C)c1C,0.0%,-1.2%,-0.4%,3.2%
COc1ccc(OCCC(=O)OCC(=O)NC(=O)NC2CCCCC2)cc1,-20.8%,-10.5%,20µM*,6.0%
COc1ccc(C(C)NC(=O)c2ccncc2)cc1 (stereo not given),3.0%,-0.1%,0.6%,·
CCC(=O)Nc1ccc2nc(SCc3ccccc3)sc2c1,?,13µM*,-3.5%,3.6%
COc1ccc(/C=C2\N=C(c3ccc(C)cc3)OC2=O)cc1,2.5%,-3.6%,25.1µM*,·
Cc1ccc(C)c(CSc2nnc(C)c(=O)n2N)c1,12.0%,-4.4%,·,3.5%
NC(=O)c1ccccc1NC(=O)Nc1ccc(F)c(Cl)c1,?,?,-16.2%,-2.5%
CCC1=Nc2cc(C(=O)NCc3ccco3)ccc2Sc2ccc(C)cc21,1.46µM*,1.3µM*,2.1%,8.0%
Cc1cccc2nc(-c3cccc(NC(=O)c4ccc(Cl)cc4)c3)cn12,20.6µM*,?,37.5%,6.6%
Cc1cc(C(=O)COC(=O)Cc2n[nH]c(=O)c3ccccc23)c(C)n1-c1cccc(C(F)(F)F)c1,?,16.4µM*,-0.9%,3.4%

# Assay outcomes (PubChem)
